High-throughput results from PubChem BioAssay.
Sampled rows, rich in hits. Any-hit rate of the full collection: about 5.7%.
MPTP block – inhibitors of mitochondrial permeability transition pore; isolated mouse mitochondria, Ca2+ swelling absorbance, 30 min; inhibition, % at 10 µM; 360,000 compounds, 1.4% hits; AID 602449;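 active = inhibition of 50% or more, scaled per plate between neutral and stimulator controls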
Myeloid diff MLP – myeloid differentiation induction; ER-HoxA9 myeloid progenitors, lysozyme-GFP differentiation, flow cytometry; calls only at 10 µM; 360,000 compounds, 1% hits; AID 624256;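 active = normalized GFP-positive differentiation at or above the plate's own cutoff, the solvent-only control mean plus 3 SD; inconclusive = no clear call, values can overlap the other calls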;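 also: cells exposed to compound for four days before flow analysis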
NR3A LBD binder – NR3A (human) ligand-binding domain modulation. NR3A LBD differential scanning fluorimetry, Tm shift; 0% = protein alone, 100% = glycine-bound protein. Tm shift relative to glycine control, % at 25 µM. 340,000 compounds, 2.5% hits;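 active = melting temperature shift of at least 10% of the positive control shift, at one fixed dose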
rCAG binder – r(CAG) repeat RNA binding. TO-PRO-1 dye displacement fluorescence. inhibition, % at 3 µM. 370,000 compounds, 1.3% hits. AID 651821;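 active = inhibition above the plate cutoff, the mean of all test compounds on that plate plus 3 SD, cut at about 35% in these data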;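 also: higher means more dye released from RNA so lower well fluorescence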
FAS-TE inh – blocks the thioesterase domain of human fatty acid synthase; 360,000 compounds, 0.67% hits; recombinant FAS-TE, OMFH fluorogenic substrate, fluorescence endpoint; inhibition, % at 15 µM; AID 602261; P49327;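 active = compounds whose normalised, plate-corrected inhibition of enzyme fluorescence in the single-dose primary screen is 50% or more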
Myeloid diff – compounds promoting myeloid differentiation. shares compounds with Myeloid diff MLP. ER-HoxA9 myeloid progenitors, GFP/Mac1 double-positive flow. calls only. 2,300 compounds, 2% hits;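 active = share of green or green-and-red cells above 9 and 9% in run 1 or 4 and 3% in run 2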
GFP autofluor – counter-screen for myeloid differentiation promoters: compound fluorescence. AID 651707. shares compounds with Myeloid diff MLP. 2,300 compounds, 7.4% hits. fluorescence response, % (no concentration beside the values). ER-HoxA9 myeloid progenitors, no estrogen, GFP autofluorescence flow cytometry; vehicle wells 0%, positive control 100%;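 active = over 5% cells positive for green fluorescent reporter, or over 2% positive for both it and APC stain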
Each line names hits and unclear results; the compound was inactive in the other large screens (follow-up assays come after a bar, where shown).

COc1ccc(NC(=O)C2CCN(C(=O)Nc3ccccc3)CC2)cc1S(=O)(=O)N(C)C	none
COc1ccccc1N1C(=O)S/C(=C\c2ccc(C)s2)C1=O	none | Myeloid diff inactive | GFP autofluor inactive
COC(=O)C1=C(C)N(Cc2cccc(C(F)(F)F)c2)C(=NCc2ccc(OC)cc2)NC1c1ccccc1 (centres undefined)	none (no result: MPTP block, Myeloid diff MLP, NR3A LBD binder, FAS-TE inh)
Cc1cc(C)nc(/N=C(\N)Nc2ccccc2-c2ccccc2)n1	Myeloid diff MLP active | Myeloid diff inactive | GFP autofluor inactive
O=C1c2ccccc2C2Cc3nnccc3CN12 (centres undefined)	none (no result: MPTP block, Myeloid diff MLP, NR3A LBD binder, FAS-TE inh)
COc1ccc(CCN2C(=O)CS/C2=N\NC(=O)c2ccc(C(C)(C)C)cc2)cc1OC	none | Myeloid diff inactive | GFP autofluor inactive
COc1cc(C#Cc2c(-c3cncn3C)n(C)c3ccc(-c4ccc5[nH]ccc5c4)cc23)cc(OC)c1	none | Myeloid diff inactive | GFP autofluor 98
CCOc1ccc(-n2c(SC/C=C/c3ccccc3)nnc2-c2cccs2)cc1	none (no result: MPTP block, Myeloid diff MLP, NR3A LBD binder, FAS-TE inh)
CC(=O)CC(=O)NC(=NC1CCCCC1)Nc1nc(C)cc(C)n1	Myeloid diff MLP active | Myeloid diff inactive | GFP autofluor inactive
O=C(c1ccccc1)c1c[nH]c2ccccc12	none
C[C@H](NC(=O)N1CCn2c1nc1ccccc12)C(=O)NCc1ccco1	none
CN(C)CCCN(C(=O)c1ccc(S(=O)(=O)N2CCCC2)cc1)c1nc2c(F)cc(F)cc2s1	none (no result: NR3A LBD binder)
COc1ccc(NC(=O)CSc2nnc(Cc3cccs3)n2-c2ccc(C)cc2)cc1	none (no result: rCAG binder)
CCOC(=O)SC1=N/C(=C\c2ccc(N(C)C)cc2)C(=O)S1	none | Myeloid diff inactive | GFP autofluor inactive
CN1CCc2c(sc(/N=C/c3c[nH]c4ccccc34)c2C(N)=O)C1	Myeloid diff MLP active | Myeloid diff inactive | GFP autofluor inactive
COc1ccccc1C(=O)Nc1ccc(Cc2ccncc2)cc1	none
COc1cc(/C=N\NC(=O)CN2CCOCC2)ccc1OCC(=O)Nc1ccc(C)c(C)c1	none (no result: Myeloid diff MLP)
CCC(=O)Nc1cccc(C(=O)/C=C/c2ccccc2)c1	none | Myeloid diff inactive | GFP autofluor inactive
CCc1cc(=O)oc2cc3occ(-c4ccc(OC)c(F)c4)c3cc12	none (no result: Myeloid diff MLP)
O=C(NCCc1c[nH]c2ccccc12)OCc1cn(-c2ccc(F)cc2F)nn1	none (no result: MPTP block, Myeloid diff MLP, NR3A LBD binder, FAS-TE inh)
CCOc1ccc(C(=O)NCc2ccc3c(c2)OCO3)cc1OCC	none
NC(=O)c1ccc(N2CCN(c3ccccc3F)CC2)c([N+](=O)[O-])c1	none | Myeloid diff inactive | GFP autofluor inactive
CCOc1ccc(N2C(=O)CC(Sc3ccccc3C(=O)O)C2=O)c([N+](=O)[O-])c1 (centres undefined)	none
CC(C)C(=O)Nc1cccc(NC(=O)CCN2C(=O)c3ccccc3S2(=O)=O)c1	none | Myeloid diff inactive | GFP autofluor inactive
C=CCN(c1ccccc1OC)S(=O)(=O)c1ccc(Cl)c(C(=O)NCc2ccco2)c1	Myeloid diff MLP active (no result: NR3A LBD binder) | Myeloid diff inactive | GFP autofluor inactive
Cc1cccc(C2=CC(=O)CC(C)(C)C2=O)c1	none (no result: MPTP block, Myeloid diff MLP, NR3A LBD binder, FAS-TE inh)
CCn1c(Sc2ccc([N+](=O)[O-])cn2)nnc1-c1ccco1	none | Myeloid diff inactive | GFP autofluor inactive
COc1ccc(/C=C2/SC(=S)N(CC(=O)O)C2=O)cc1OCc1ccc(Cl)cc1	none
C=CCNC(=O)c1ccc(N(CC=C)S(C)(=O)=O)cc1	Myeloid diff MLP active | Myeloid diff inactive | GFP autofluor inactive
C[C@H]1COc2cccc(F)c2S(=O)(=O)N1C	none (no result: MPTP block, Myeloid diff MLP, NR3A LBD binder, FAS-TE inh)
Cc1ccc(CNC(=O)[C@H](C)NC(=O)C2CCN(C(=O)[C@@H]3CCCN3C(=O)OC(C)(C)C)CC2)cc1	Myeloid diff MLP active | Myeloid diff inactive | GFP autofluor inactive
O=C(CCC(=O)N1CCOc2ccc(Cl)cc21)NCCCN1CCN(c2ccccc2F)CC1	none | Myeloid diff inactive | GFP autofluor inactive
Cc1nn(-c2ccccc2)c(Cl)c1/C=C1\SC(=S)N(CCCCCC(=O)O)C1=O	none
COc1ccccc1/C=C/C=C1\Oc2c(ccc(O)c2CN2CCN(CCO)CC2)C1=O	none | Myeloid diff inactive | GFP autofluor inactive
CCC(=O)Nc1ccc(C(=O)NNC(=O)COc2cc(C)ccc2C)cc1	none
CCN(CC)CCNC(=O)c1ccc(NC(=O)/C=C/c2ccc3ccccc3n2)cc1	Myeloid diff MLP active | Myeloid diff inactive | GFP autofluor inactive
COc1cc(/C=N\Nc2ccc([N+](=O)[O-])cc2)ccc1OCC(=O)Nc1ccc(C)c(C)c1	NR3A LBD binder 16.5 | Myeloid diff inactive | GFP autofluor inactive
O=C(NCc1ccccc1)[C@@H]1CCCN1C(=O)[C@H]1CCCN1C(=O)c1cc(F)cc(F)c1	none (no result: MPTP block, Myeloid diff MLP, NR3A LBD binder, FAS-TE inh)
CS(=O)(=O)c1nc(S(=O)(=O)c2ccc(Cl)cc2)c(N2CCOCC2)s1	none | Myeloid diff inactive | GFP autofluor inactive
Fc1ccc2nc(C3CCCCN3Cc3nc(CC4CC4)no3)[nH]c2c1 (centres undefined)	none | Myeloid diff inactive | GFP autofluor inactive
COc1ccc(Cl)cc1CC1(C)C(=O)Nc2ccc(-c3ccccc3OC)cc21 (centres undefined)	Myeloid diff MLP active (no result: NR3A LBD binder) | Myeloid diff inactive | GFP autofluor inactive
C/C=C/c1ccccc1OCCCN1CCC(C(O)(c2ccccc2)c2ccccc2)CC1	none (no result: MPTP block, Myeloid diff MLP, NR3A LBD binder, FAS-TE inh)
CC(C)C[C@H](NC(=O)C1CC1)C(=O)N1CCC[C@H]1C(=O)NCc1ccccc1	none (no result: MPTP block, Myeloid diff MLP, NR3A LBD binder, FAS-TE inh)
O=C(CSc1nnc(-c2ccccc2Br)o1)N1CCN(C(=O)c2ccco2)CC1	none | Myeloid diff inactive | GFP autofluor inactive
CCN1CCCC1CNC(=O)c1cn(C)c2ccc(S(=O)(=O)N3CCCCCC3)cc2c1=O (centres undefined)	none (no result: Myeloid diff MLP)
NC(=S)N/N=C/c1ccc(-c2ccc([N+](=O)[O-])cc2)o1	none | Myeloid diff inactive | GFP autofluor inactive
Cc1csc(NC(=O)CSc2nc3ccccc3s2)n1	none
CCOC(=O)N(C)[C@H]1C[C@H]2c3cc(-c4ccccc4C)ccc3CCN2C[C@H]1[C@H](C)O	none (no result: MPTP block, Myeloid diff MLP, NR3A LBD binder, FAS-TE inh)
CC1=[N+](CC(=O)c2ccccc2)CCn2cccc21	Myeloid diff MLP active | Myeloid diff inactive | GFP autofluor inactive
COC(=O)C1=C(C)N(C)C(=NCc2ccccc2)NC1c1ccc(F)cc1 (centres undefined)	none (no result: MPTP block, Myeloid diff MLP, NR3A LBD binder, FAS-TE inh)
CC(=O)NNC(=O)CCC(=O)Nc1ccccc1	none | Myeloid diff inactive | GFP autofluor 86
COc1ccccc1C(=O)NCCC(=O)NCCc1ccccc1	none
